PubChem BioAssay (NCI)
This is part of a sample that, as a whole, favours compounds with a hit. Of some 83,000 tested, about 20% had one in any assay.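 The test compound was applied at a single concentration to cells in 96-well plates for 48 hours, and percent growth was recorded.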 Values without a mark were called inactive. Activity calls are given as the source filed them. Rule for the calls: active = growth percent below 10; inactive = the rest.

Columns and labels:
Assay in all cases: NCI-60 one-dose screen, 48 h (100 = growth as untreated, 0 = no growth, -100 = all killed)
Details in all cases: 10 µM unless noted
EKVX NSCLC = system: EKVX NSCLC
SN12C renal = system: SN12C renal
TK-10 renal = system: TK-10 renal
ACHN renal = system: ACHN renal
CAKI-1 renal = system: CAKI-1 renal
A498 renal = system: A498 renal
CCRF-CEM leukemia = system: CCRF-CEM leukemia
MOLT-4 leukemia = system: MOLT-4 leukemia
UO-31 renal = system: UO-31 renal

Structure (SMILES)	growth (EKVX NSCLC) [%]	growth (SN12C renal) [%]	growth (TK-10 renal)	growth (ACHN renal)	growth (CAKI-1 renal) [%]	growth (A498 renal)	growth (CCRF-CEM leukemia)	growth (MOLT-4 leukemia)	growth (UO-31 renal) [%]
CC(=O)CC1CCCC1c1ccc2ccccc2c1 (stereo not drawn)	102	105	91.5%	101%	98.6	97.6%	97.6%	99.2%	–
O=c1nc2c(-c3nc4ccccc4s3)n[nH]n2c2sc3c(c12)CCCC3	92	97.1	147%	105%	–	103%	–	98.6%	75.4
N#Cc1ccc(-n2nnc3ccccc32)cc1C#N	79.2	101	134%	103%	85.4	72.8%	93.1%	93.3%	–
COC(=O)[C@@H](NC(=O)[C@@H](OC)[C@@H]1Cc2cc3cc(OC4CC(OC5CC(O)C(O)C(C)O5)C(O)C(C)O4)c(C)c(O)c3c(O)c2C(=O)[C@H]1OC1CC(OC2CC(OC3CC(C)(O)C(O)C(C)O3)C(O)C(C)O2)C(O)C(C)O1)C(C)C (stereo partly drawn)	25.3	13.2	21.7%	0.317% (active)	20	-83.2% (active)	7.92% (active)	1.35% (active)	–
CN1[C@@H]2CC[C@H]1/C(=C\c1ccccc1)C1=C2[C@@H](c2ccccc2)C(C#N)=C(N)O1	98.4	75.2	89.5%	97.4%	–	70.3%	70.6%	67.4%	61.7
Cc1nc(-c2cn3c(n2)-c2ccc(-c4cnn(C(C)(C)C(N)=O)c4)cc2OCC3)n(C(C)C)n1	36.1	25.7	8.61% (active)	15.9%	21.1	-31.3% (active)	26.4%	15.2%	–
COC(=O)Nc1nc2ccc(C(=O)c3ccc(N(C)C4COC4)cc3)cc2[nH]1	26.9	30.9	66%	39%	–	10%	15.9%	10.5%	45.3
N#CC[C@H](C1CCCC1)n1cc(-c2ncnc3[nH]ccc23)cn1	82.7	66.3	41.5%	52.1%	–	64%	58.5%	56.1%	26.8
CCN(CC)c1cc2oc3cc(N)cc(=N)c-3nc2cc1C	50.5	31.1	13.2%	17.6%	–	82%	15.3%	29.1%	67.9
Cc1cc(C)n(CC(=O)Nc2ccc(-c3nc4ccccc4s3)cc2)n1	108	102	106%	114%	102	94.6%	98.5%	84%	–
CC(C)Nc1cc(-c2c[nH]c(C(=O)N[C@H](CO)c3cccc(Cl)c3)c2)c(Cl)cn1	38.9	52.2	16.2%	31%	35.3	4.24% (active)	26.1%	12.6%	–
CNC(=O)c1cnc(C)nc1-c1cc(C(C)(C)C)c(O)c(C(C)(C)C)c1	92.6	100	101%	101%	–	112%	106%	95.7%	94.6
CCCC(=O)OCC1OC(n2cnc3c(=S)nc(N)[nH]c32)C(OC(=O)CCC)C1OC(=O)CCC (stereo not drawn)	42.4	42.8	23.5%	39.7%	–	-2.02% (active)	–	0.324% (active)	43.3
CCCC(=O)OCC1OC(n2cnc3c(=S)nc[nH]c32)C(OC(=O)CCC)C1OC(=O)CCC (stereo not drawn)	69.3	49.9	6.59% (active)	41.5%	–	30.8%	24.6%	18.6%	32.6
O=c1[nH]c(N2CCOCC2)nc2scc(-c3ccccc3)c12	53.3	107	86.6%	99.3%	–	104%	101%	90.5%	83.1
